Assay outcomes (PubChem BioAssay)
ALOX12 inh: Primary qHTS assay for inhibitors of human arachidonate 12S-lipoxygenase (ALOX12): Round 2 | hit rate 1.1% among 580,000 | Potency, µM (top dose mostly 108 µM), without a hit: at the top dose activity change, negative = inhibition, usual class: inhibitors | purified 12hLO, xylenol orange hydroperoxide absorbance | Polyunsaturated fatty acid lipoxygenase ALOX12 (Homo sapiens), P18054; also: potency is read from the fitted curve at half-maximal effect; % is scaled to controls: 0 for no effect and ±100 for the full control effect
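Purified human 12hLO at 150 nM in 25 mM Hepes, 0.01% Triton X-100, pH 7.0, preincubated 15 min at room temperature with compound. Reaction started with 40 uM arachidonic acid, 30 min at room temperature. Hydroperoxide measured by Fe-xylenol orange, 573/405 nm absorbance ratio.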
Pol beta inh: qHTS Assay for Inhibitors of DNA Polymerase Beta | P06746 | Pol beta primer extension/strand displacement, fluorescence kinetic | Potency, µM (highest dose often 114 µM), for inactives: top-dose activity change, negative = inhibition, usual class: inhibitors | hit rate 1.3% among 340,000 | AID 485314, 2010; also: potency is read from the fitted curve at half-maximal effect; % is scaled to controls: 0 for no effect and ±100 for the full control effect
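Homogeneous kinetic assay of primer extension and strand displacement by 10 nM Pol beta, preincubated 15 min at room temperature with compound before 50 nM substrate (final) was added. Read at 0 and 10 min; four-parameter Hill fit.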
PI5P4Ka inh: qHTS for Inhibitors of phosphatidylinositol 5-phosphate 4-kinase (PI5P4K); Phosphatidylinositol 5-phosphate 4-kinase type-2 alpha (Homo sapiens), P48426; max response, %; AID 652105, 2013; PI5P4Kalpha enzyme, ADP-Glo luminescence, 60 min; active compounds read low; hit rate 1.2% among 330,000; active = max response of -50% or lower; inconclusive = between -30% and -50%; inactive = -30% or higher; also: value at the top dose of about 77 µM; % is scaled to controls: 0 for no effect and ±100 for the full control effect
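qHTS, 1536-well: enzyme/substrate mix, compound by pin tool, 5 microM ATP final; RT 60 min; ADP-Glo reagents 1 (45 min) then 2 (30 min); luminescence.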
POLH inh: qHTS for Inhibitors of Polymerase Eta; DNA polymerase eta (Homo sapiens), Q9Y253; recombinant Pol eta, fluorescent DNA replication assay; Potency, µM (titrated, usually from 114 µM), for the others: at the top dose activity change, negative = inhibition, actives largely listed as inhibitors; hit rate 1.2% among 390,000; AID 588591, 2011; also: potency is read from the fitted curve at half-maximal effect; % is scaled to controls: 0 for no effect and ±100 for the full control effect
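Fluorescent replication assay: 50 nM final substrate added after a 15 min room-temperature compound preincubation with 10 nM enzyme. Signal taken at 0 min and again at 10 min.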
POLI inh: qHTS for Inhibitors of Polymerase Iota | DNA polymerase iota (Homo sapiens), Q9UNA4 | Pol iota fluorescent replication assay, 10 min | Potency, µM (highest dose often 115 µM), for the others: at the highest dose activity, negative = inhibition, most hits filed as inhibitors | hit rate 1% among 390,000; also: potency is read from the fitted curve at half-maximal effect
Target sequence (Q9UNA4 whole entry, looked up): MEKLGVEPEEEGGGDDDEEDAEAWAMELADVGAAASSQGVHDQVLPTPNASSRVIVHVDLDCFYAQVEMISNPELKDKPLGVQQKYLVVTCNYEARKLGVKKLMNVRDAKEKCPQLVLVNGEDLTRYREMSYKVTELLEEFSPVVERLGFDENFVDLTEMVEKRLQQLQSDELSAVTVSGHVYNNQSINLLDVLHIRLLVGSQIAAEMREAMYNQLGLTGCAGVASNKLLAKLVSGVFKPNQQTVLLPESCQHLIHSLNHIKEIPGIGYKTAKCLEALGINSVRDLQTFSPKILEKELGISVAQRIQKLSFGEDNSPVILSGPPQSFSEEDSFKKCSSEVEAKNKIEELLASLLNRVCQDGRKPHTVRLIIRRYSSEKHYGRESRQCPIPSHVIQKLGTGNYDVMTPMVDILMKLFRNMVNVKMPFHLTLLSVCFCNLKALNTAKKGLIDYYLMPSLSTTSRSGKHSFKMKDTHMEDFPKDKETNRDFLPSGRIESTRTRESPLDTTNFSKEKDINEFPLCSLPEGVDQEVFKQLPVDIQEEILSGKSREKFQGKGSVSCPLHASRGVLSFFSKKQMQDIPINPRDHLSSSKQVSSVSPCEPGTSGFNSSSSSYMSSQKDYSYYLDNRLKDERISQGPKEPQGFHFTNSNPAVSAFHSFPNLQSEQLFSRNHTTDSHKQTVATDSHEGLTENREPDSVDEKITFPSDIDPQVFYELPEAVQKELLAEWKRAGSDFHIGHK
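Pol iota at 10 nM preincubated 15 min with compounds at room temperature; reaction started with fluorescent substrate, 50 nM final. Fluorescence read kinetically at 0 and 10 min; buffer-only wells as negative control.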
POLK inh: qHTS for Inhibitors of Polymerase Kappa. purified Pol kappa, fluorescent DNA synthesis assay, 10 min. Potency, µM (doses to about 107 µM), without a hit: at the highest dose activity, negative = inhibition, hits mostly inhibitors. hit rate 0.53% among 400,000. DNA polymerase kappa (Homo sapiens), Q9UBT6. AID 588579, 2011; also: potency is read from the fitted curve at half-maximal effect; % is scaled to controls: 0 for no effect and ±100 for the full control effect
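10 nM Pol kappa was preincubated with compounds for 15 min at room temperature. Reaction started with 50 nM (final) substrate. Fluorescence read kinetically at 0 and 10 min.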
ADP-Glo counter: qHTS for Inhibitors of PI5P4K: ADP-Glo counter assay. shares compounds with PI5P4Ka inh. ADP-Glo detection counter-screen, luciferase luminescence, no enzyme. Potency, µM (top dose mostly 76.9 µM), inactives show top-dose activity change, negative = inhibition, usual class: inhibitors. 1,100 tested, under 10 active
Starred values were filed as active, the others as inactive; ? = inconclusive; / = no result given; [ ] = another dose, or the depositor's remark. Hits are enriched below; roughly 2.9% of the tested compounds scored in any of these assays. Unless noted, calls follow the shape of the dose curve; as a rule, active = well fitted curve in the direction sought with a large enough effect; inconclusive = small, poorly fitted or top-dose-only effect, or another doubt; inactive = no such curve, though single readings can be large; an effect the other way counts as inactive or inconclusive.

SMILES	ALOX12 inh	Pol beta inh	PI5P4Ka inh	POLH inh	POLI inh	POLK inh	ADP-Glo counter
Cc1c(Cl)cccc1NC(=O)Cn1nnc(C(=O)NCc2cccs2)c1N	-20.4%	?	?	79.4µM*	89.1µM*	-26.0%	-7.4%
Nc1nc(N)c2c(ccc3c2ccn3Cc2cccc([N+](=O)[O-])c2)n1	?	/	-61.5*	/	/	/	0.6%
CCCNC(=O)CSc1nnc(-c2ccco2)n1C	-12.8%	32.3%	-51.3*	3.2%	1.8%	-10.6%	-3.2%
O=C(Nc1ccc(F)cc1)c1ccc(=O)[nH]n1	5.2%	5.9%	1.4	-12.2%	47.9%	-4.5%	/
N#Cc1c(NC(=O)CSc2ncccn2)oc(-c2ccccc2)c1-c1ccccc1	?	/	-58.2*	10µM*	?	?	5.8%
O=C(Nc1cccc(COc2cccc(F)c2)c1)c1cc[n+]([O-])cc1	-17.3%	/	/	/	/	/	/
O=C(/C=C/c1ccncc1)N1CCN(Cc2cccc(C(F)(F)F)c2)CC1	-15.9%	/	/	/	/	/	/
Cc1cccc2c1NC1(CCCC1)CC2C (centres undefined)	0.0%	-15.7%	-9.9	0.3%	?	-7.2%	/
COc1ccc(CCNC(=O)CNCC(c2ccccc2)N(C)C)cc1OC (centres undefined)	?	-1.1%	-1.7	-15.6%	23.4%	-5.2%	-2.0%
COC(/C=C(\C)CCC=C(C)C)OC	10.6%[176 µM]	/	/	/	/	/	/
CC1COCCN1C(=O)Cc1nn(C)c(=O)c2ccccc12 (centres undefined)	30.9%	/	/	/	/	/	/
COc1cc(NC(=O)CNC(=O)Cn2c(C)cc3ccccc3c2=O)cc(OC)c1OC	?	0.3%	-2.4	-13.5%	7.2%	1.9%	/
O=C(NCCCCc1ccccc1)c1cccc(NC(=O)C2CC2)c1	-13.4%	/	-53.3*	-6.8%	-21.4%	1.7%	-1.2%
CN1C(=O)/C(=C/c2ccccc2OCc2ccc(C(=O)O)cc2)NC1=S	?	-1.5%	-0.8	-14.6%	?	-13.2%	/
Cc1cc(C)c(/C=N/NC(=O)c2csc3ccccc23)c(C)c1	21.8%	/	/	/	/	/	/
CC(C)Oc1ccc(C(=O)NCc2coc(-c3cccs3)n2)cc1	-5.6%	/	/	/	/	/	/
CC1CCCC(C)N1C(=O)COC(=O)CNC(=O)c1ccccc1 (centres undefined)	382.1%	/	-3.5	-13.3%	11.4%	-12.2%	-1.3%
CCCC(C(=O)NCc1coc(-c2cccs2)n1)c1ccccc1 (centres undefined)	-0.3%	/	/	/	/	/	/
CCC(=O)c1ccc(OC)c(Cl)c1	0.0%	/	/	/	/	/	/
Cc1ccc(C(=O)N2CC(CO)C3(CCNCC3)C2)c(C)c1 (centres undefined)	38.6%	/	/	/	/	/	/
CCOC(=O)c1nnn(-c2ccccc2)c1C	0.0%	-19.7%	-0.3	-8.8%	-4.0%	-4.4%	-1.4%
N#Cc1ccccc1NC(=O)CN1CCN(S(=O)(=O)c2cccs2)CC1	-25.6%	/	/	/	/	/	/
CCN(Cc1nc2cc(Cl)ccc2c(=O)[nH]1)C(=O)CNC(=O)c1ccc(C(C)(C)C)cc1	-6.9%	/	/	/	/	/	/
N#Cc1cc(-c2ccccc2)nn1-c1ccccc1	?	-2.6%	-80.5*	-12.3%	?	-10.6%	-10.6%
Nc1sc2c(c1C(=O)c1ccccc1)CCCC2	-10.9%	10.0%	-50.6*	-7.7%	15.9%	-6.4%	-6.5%
SMILES	ALOX12 inh	Pol beta inh	PI5P4Ka inh	POLH inh	POLI inh	POLK inh	ADP-Glo counter
Cc1cccc(C(=O)NC(C)c2ccc(-c3ccccc3)cc2)c1 (centres undefined)	12.3%	/	/	/	/	/	/
COc1ccc2cc3c(N)nn(C(=O)c4ccc(F)cc4)c3nc2c1	-8.3%	?	-1.1	3.3%	?	-13.1%	/
O=C1NC(=O)C(=Cc2ccc(-c3ccc(F)cc3O)o2)S1	-76.6%[57.4 µM]	/	/	/	/	/	/
Cc1csc(NC(=O)CN(C)S(=O)(=O)c2cccc3cccnc23)n1	0.8%	?	-3.6	1.2%	2.1%	-2.7%	/
O=C1CC(c2ccccc2O)Cc2nc(N3CCN(c4ccccc4F)CC3)ncc21 (centres undefined)	1.2%	/	/	/	/	/	/
O=C(O)c1cccc(NC(=S)N/N=C/c2ccccn2)c1	-22.5%	-25.6%	?	9.7%	2.1%	8.3%	/
Cc1nc(=S)c2ccccc2[nH]1	?	17.8%	-5.4	-12.0%	6.4%	-1.1%	/
O=S(=O)(NCCc1ccccc1)c1cccc(S(=O)(=O)N2CCOCC2)c1	0.0%	9.5%	6.4	-4.4%	-10.1%	-10.7%	/
COc1ccc(C(=O)N2CCC2(C)C(=O)O)cc1F (centres undefined)	-1.3%	/	?	/	/	/	1.9%
O=S(=O)(NCCC1=CCCCC1)c1cccc(S(=O)(=O)N2CCOCC2)c1	21.8%	2.1%	-62.5*	-9.6%	-11.3%	-17.9%	-1.6%
Cc1ccc(-c2csc(NC(=O)c3ccc(F)cc3)c2C(=O)O)cc1	0.8%	-2.9%	-61.4*	-16.1%	-11.0%	4.4%	0.6%
Cc1csc(NC(=O)CSc2nc3[nH]ncc3c(=O)[nH]2)n1	-4.5%	10.0%	/	-17.2%	27.4%	-7.8%	2.1%
CC1=NN(c2nc(-c3ccc(Cl)cc3)cs2)C(=O)C1	5.62µM*	35.5µM*	-66.7*	44.7µM*	?	50.1µM*	-7.6%
Cc1nn(C(=O)C2CCCN2S(=O)(=O)c2ccc(Cl)cc2)c(C)c1Sc1ccccc1 (centres undefined)	7.6%	/	/	/	/	/	/
Cc1c(C(=O)OC2CCCC2)[nH]c2c1C(=O)CC(c1ccco1)C2 (centres undefined)	129.7%	?	?	?	?	?	/
NS(=O)(=O)c1ccc2c(c1)C1C=CCC1C(C1CC=CCC1)N2 (centres undefined)	?	3.7%	-79.8*	?	?	-5.0%	-12.6%
Cc1nnc(-c2ccccc2)nc1N(C)C	0.0%	8.3%	-68.1*	-22.4%	114.8%	-1.4%	-1.7%
Cc1ccc2nc(NC(=O)COC(=O)c3ccco3)sc2c1	?	13.0%	-10.9	-6.3%	-4.2%	-2.4%	/
Cc1c(C(=O)OCC(C)C)[nH]c2c1C(=O)CC(c1ccco1)C2 (centres undefined)	?	25.1µM*	-55.7*	31.6µM*	?	-27.0%	-13.3%
COc1ccc(N2CC(C(=O)Nc3nc4ccc(S(C)(=O)=O)cc4s3)CC2=O)cc1 (centres undefined)	-26.2%	?	-52.8*	?	?	-9.7%	0.6%
